# MITF act: increases MITF-driven TRPM1 promoter luciferase signal; activation, % at 12.5 µM; actives 0.75% (n = 300,000); SK-MEL-5 TRPM1-promoter luciferase, 24 h; % of positive control, neutral wells = 0;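 active = mean activation of at least 80% with every replicate also reaching 80%; inconclusive = mean reaches 80% but some replicate falls short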;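 note: 0% = neutral control wells and 100% = parthenolide positive control wells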
# F508del corr: correctors of CFTR F508del function in bronchial epithelial cells | CFBE cells, YFP halide quenching; stimulated with forskolin plus potentiator P3; % fluorescence drop versus neutral controls | activity (quench increase), % at 7.58 µM | AID 720511 | actives 0.36% (n = 350,000);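 active = mean added fluorescence quench of at least 8% versus neutral control, with both replicates also reaching 8%; inconclusive = only one of the mean or replicate conditions met; inactive = mean below 8% and not both replicates reaching 8%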;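 note: cells transiently co-express mutant CFTR-F508del with the halide-sensitive YFP; corrector assay measuring rescue of mutant channel to the surface after 24 h compound exposure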
# GSIS activator: GLuc luminescence reporter in INS-1E cells, primary screen for activators of glucose-dependent secretion of insulin. INS-1E GLuc reporter insulin secretion, 2-3 h. activation, % at 16.6 µM. actives 0.61% (n = 370,000);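 active = lowest replicate activation of at least 40%, so every replicate reaches that level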;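 note: 0% = median of neutral control wells and 100% = median of IBMX positive control wells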
# Wnt act: Wnt/beta-catenin pathway activation | Wnt/beta-catenin reporter cell assay, activator, plate reader | activation, % at 9.35 µM | actives 1.2% (n = 300,000); in the data active = activation above about 30%, passing the limit was not always enough; inconclusive = no clear call, values can overlap the other calls;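 note: 0% = neutral control wells and 100% = positive control wells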
# Env fusion inh: inhibitors of HIV Env-mediated cell fusion; HeLa-JRFL Env/CEM21 cell fusion, luciferase; inhibition, % at 12.3 µM; actives 1.1% (n = 360,000);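 active = mean replicate inhibition score of at least 50 and every replicate individually at or above 50; inconclusive = only one of the two criteria met; inactive = mean below 50 and not all replicates reaching 50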;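 note: 0% = plate neutral controls and 100% = maraviroc near 300 nM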
# Starred values were filed as active, the others as inactive; i = inactive; ? = inconclusive; · = no result given; [ ] = dose if it differs, or a comment. Shown are actives, neighbours in structure and some others; about 2.7% of the full set was active somewhere.
SMILES,MITF act,F508del corr,GSIS activator,Wnt act,Env fusion inh
COc1ccccc1C(=O)COC(=O)c1ccccc1O,0,0,-6,9,-15
Nc1ccc(-c2nnc(-c3ccc(N)cc3)o2)cc1,99*,-1,3,35*,-66
O=c1[nH][nH]c2c1C(c1ccc(Cl)c(Cl)c1)OC(CCc1ccccc1)C2 (stereo not given),·,7,56*,0,20
Cc1cc(C(=O)Nc2ccc(Br)cn2)sc1C,·,1,2,54*,·
COc1cccc(NC(=O)N(C)C[C@H]2OCc3ccccc3-c3c(n(C)c4ccccc34)C(=O)N([C@@H](C)CO)C[C@@H]2C)c1,·,-1,-13,·,55*[16.7 µM]
O=C(C[C@H]1CC[C@H]2[C@@H](COC[C@H](O)CN2CC2CCCCC2)O1)NCc1ccc(F)cc1,·,-2,-6,·,17[16.7 µM]
COc1ccc2c3c(n(C)c2c1)[C@H](CO)N(C(C)=O)CC31CN(C(=O)NC(C)C)C1,·,1,30,·,·
C[C@H](CO)N1C[C@H](C)[C@@H](CN(C)C(=O)Nc2ccc(C(F)(F)F)cc2)OCCCC[C@H](C)Oc2ccc(NC(=O)c3ccccc3)cc2C1=O,·,-4,-7,·,61*[16.7 µM]
C[C@H]1CN([C@@H](C)CO)C(=O)Cc2cc(NC(=O)Cc3ccccc3)ccc2O[C@H]1CN(C)S(=O)(=O)c1ccccc1,·,1,0,·,73*[16.7 µM]
Cc1c(C)c2ccc(OCC(=O)Nc3nccs3)cc2oc1=O,-11,-1,-3,22,0
Cc1ccc(S(=O)(=O)N(C)C[C@H]2Oc3ccc(NC(=O)Nc4ccccc4)cc3CC(=O)N([C@H](C)CO)C[C@@H]2C)cc1,·,2,-10,·,·
CC[n+]1c(/C=C2\Sc3ccccc3N2C)ccc2cccc(C)c21,-103,18*,-40,-2,77*
O=C(Nc1cccc(F)c1)N1CCCCN2[C@H](C1)[C@H](c1ccc(C#Cc3ccccc3)cc1)[C@@H]2CO,·,5,10,·,·
c1ccc(N2CCN(c3ncnc4scc(-c5cccs5)c34)CC2)cc1,-10,·,5,2,82*
Cc1cc(C)n(-c2nc3ccccc3nc2N2CCN(S(=O)(=O)c3ccc(F)c(C)c3)CC2)n1,-3,0,9,0,·
COC(=O)C(Cc1ccc(O)cc1)N1Cc2ccccc2C1=O (stereo not given),91*,-3,18,23,-52
Cc1[nH]n(-c2ccccc2)c(=O)c1C=Nc1cccc2cccnc12,-43,·,-19,·,57*
COc1ccc(C(=O)NC(=S)Nc2ccccc2F)cc1,45,·,18,34*,·
CCCNc1cc(C)oc(=O)c1C(=O)CCC,10,·,88*,·,·
CCOC(=O)c1sc(=NC(=O)c2ccc(OC)c(OC)c2)n(C)c1C,68,1,6,12,·
C[C@@H](NC(=O)C[C@@H]1C=C[C@H](NC(=O)Nc2ccc3c(c2)OCO3)[C@H](CO)O1)c1ccccc1,·,-6,1,·,-21[16.7 µM]
Cc1noc(C)c1CSCC(=O)Nc1cc(S(=O)(=O)N2CCCCC2)ccc1OC(C)C,-2,-2,-20,-3,15
CO[C@H]1CN(C)C(=O)c2cc(NS(=O)(=O)c3ccc(Cl)cc3)ccc2OC[C@@H](C)N(C)C[C@@H]1C,·,1,-2,·,61*[16.7 µM]
COc1ccc(-c2ccc(SCC(=O)NC3CCCC3)nn2)cc1,·,1,-7,11,-13
N#CCc1ccc(OC(=O)c2cccnc2Cl)cc1,70,0,2,39*,-46
SMILES,MITF act,F508del corr,GSIS activator,Wnt act,Env fusion inh
CCOC1=C2[C@H](c3cccc(Cl)c3)N(S(=O)(=O)c3ccc(C)cc3)C[C@H]2n2c(=O)n(-c3ccccc3)c(=O)n2C1,·,-7,-17,-2,-30
CC(C)(C)c1csc(NC(=O)c2cccs2)n1,51,·,·,·,·
NC(=O)C1(N2CCCCC2)CCN(S(=O)(=O)c2ccccc2)CC1,-5,2,0,2,·
Cc1noc(C)c1NC(=O)N(C)C[C@@H]1Oc2ccc(NC(=O)C3CC3)cc2CC(=O)N([C@H](C)CO)C[C@@H]1C,·,0,9,·,-8[16.7 µM]
O=C(Nc1ccccc1)Nc1cc(OCC(F)(F)F)cc(OCC(F)(F)F)c1,-85,2,4,-4,62*
CC(C)(C)N1C(=O)c2ccc(C(=O)Nc3nccs3)cc2C1=O,140*,·,·,·,·
O=C(O)CSc1nnc(NC(=O)CN2CCOCC2)s1,5,2,96*,-1,0
CC(C)NC(=O)N[C@@H]1CC[C@H](CC(=O)NCc2ccc(Oc3ccccc3)cc2)O[C@H]1CO,·,-2,5,·,32[16.7 µM]
c1csc(-c2csc3ncnc(NCCCN4CCOCC4)c23)c1,-7,·,-28,-2,68*
C#CCNC(=O)C[C@H]1C[C@@]2(C(=O)OC)C(=C[C@H](C(C)(C)C)O[C@@H]2C)N(CCC2=CCCCC2)C1=O,·,0,-11,8,54
COc1ccc2c3c(n(C)c2c1)[C@@H](CO)N(CC1CC1)CC31CCN(C(=O)c2ccccc2)CC1,·,·,-10,·,·
COc1ccc2c3c([nH]c2c1)[C@H](CO)N(CC1CC1)CC31CCN(C(=O)c2ccc(F)cc2)CC1,·,4,2,·,·
c1ccc2c(c1)N1CCN=C1N2CCN1CCCCC1,·,·,5,-1,·
COc1cccc(OCc2nc(-c3cccc([N+](=O)[O-])c3)no2)c1,2,3,6,-1,2
COc1ccc([C@H]2CC(=O)C=C(c3cccc(C(C)C)c3)C2)cc1OC,-14,2,-7,-5,63*
Cc1cc(C)nc(NC(=O)/C=C/c2ccccc2Cl)c1,54,·,-15,44*,-299
O=C(CN1CCOc2ccccc21)NCc1ccc(Cl)cc1,-26,9.2*,-2,1,22
Brc1ccc(-c2csc(N/N=C/c3ccco3)n2)cc1,56,-2,-3,38*,-23
N#Cc1ccccc1OCC(=O)NC(=O)NCc1ccccc1,-1,-3,-1,0,-16
COc1ccc(-c2cc(C(F)F)n3ncc(C(=O)N4CCc5ccccc54)c3n2)cc1,-16,14*,6,-16,11
CCOC(=O)c1csc(-c2ccc3c(c2)CCO3)n1,·,1,·,40*,-140
Cn1c(-c2ccccc2)c(C(=O)CCl)c2ccccc21,-92,-7,-15,6,64*
O=C(Cc1ccccn1)NCC[C@H]1CC[C@@H](NC(=O)Nc2ccc(C(F)(F)F)cc2)[C@@H](CO)O1,·,31*,10,·,-17[16.7 µM]
O=C(Nc1ccccn1)c1ccc(Cl)s1,161*,1,-3,16,-87
O=C(OCC(=O)c1ccc(Br)s1)c1ccc(O)cc1,40,-1,-5,43*,·

# From PubChem
